# EWS-Fli block: EWS/Fli-driven NR0B1 reporter inhibitors, primary screen, A673 cells, NR0B1 luciferase, luminescence, MLPCN library | 350,000 tested, 0.67% active | AID 651661, 2012 | viability-normalised | inhibition, % at 12.6 µM;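 active = mean inhibition of at least 50% after viability correction, with every replicate also passing that limit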;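 also: firefly luciferase signal divided by Alamar Blue viability fluorescence both relative to DMSO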
# GSIS activator: GLuc luminescence reporter in INS-1E cells, primary screen for activators of glucose-dependent secretion of insulin | INS-1E GLuc reporter insulin secretion, 2-3 h | activation, % at 16.6 µM | 370,000 tested, 0.61% active | AID 743287, 2014;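 active = lowest replicate activation of at least 40%, so every replicate reaches that level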;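 also: 0% = median of neutral control wells and 100% = median of IBMX positive control wells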
# HIV Env fusion: inhibitors of HIV-1 Env-driven cell-cell fusion, primary screen, HeLa-JRFL effector, CEM21 target cells, luciferase. inhibition, % at 12.3 µM. 360,000 tested, 1.1% active. AID 651610, 2012;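 active = mean replicate inhibition score of at least 50 and every replicate individually at or above 50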;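 also: 0% = plate neutral controls and 100% = maraviroc near 300 nM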
# PAX8 reporter: inhibitors of PAX8-driven TPO luciferase reporter, primary screen, RMG-I cells, single concentration; SteadyGlo, 24 h; inhibition, % at 12.6 µM; 360,000 tested, 1.2% active;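 active = mean replicate inhibition at least 60% with every replicate also reaching 60%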;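 also: luciferase light reporting Pax8 driven TPO promoter activity; plate controls were median of neutral control wells for no effect and mitoxantrone controls for full effect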
# Statin myotox sup: suppressors of statin myotoxicity in C2C12 myotubes, primary screen, cell-based, single point, plate reader; C2C12 myotubes + simvastatin, ATP luminescence, 48 h; scaled: DMSO 0, geranylgeraniol control 100; rescue of ATP level, % at 7.49 µM; 330,000 tested, 0.78% active;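 active = mean ATP rescue above about 67%, or every replicate alone reaching that limit, limit read from the data, passing the limit was not always enough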;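 also: myotubes were challenged with 10 µM simvastatin during compound exposure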
# miR-122 sensor: miR-122 Renilla sensor signal increase in Huh7, primary screen, miR-122 inhibitor project, cell-based, single point, plate reader; AID 602342, 2012; activation (reporter increase), % at 12.5 µM; 340,000 tested, 0.3% active; Huh7 miR-122 Renilla luciferase sensor, 48 h; neutral wells = 0, positive control = 100;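 active = mean replicate activation score at least 90 and every replicate individually at or above 90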;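 also: higher luciferase means less miR-122 activity so hits act as miR-122 inhibitors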
# * = called active by the depositor; ? = inconclusive; / = no result shown; [ ] = dose if it differs, or a comment. Compounds with a hit are over-represented: about 3.1% of the library has one in this group of screens.
SMILES,EWS-Fli block,GSIS activator,HIV Env fusion,PAX8 reporter,Statin myotox sup,miR-122 sensor
COC(=O)c1cc(C(=O)N2CCN(c3cccc(C)c3C)CC2)cc([N+](=O)[O-])c1,56.1*,-10.8,-17.1,25.0,/,/
C[C@H]1CCCCO[C@H](CN(C)Cc2ccc(C(F)(F)F)cc2)[C@@H](C)CN([C@@H](C)CO)C(=O)c2cc(NC(=O)NC3CCCCC3)ccc2O1,15.7,-19.2,66.5*[16.7 µM],9.8,/,-11.0[16.7 µM]
COc1cccc(-c2ccc3c(c2)[C@H]2[C@H](CCN2C(=O)NC2CCCCC2)[C@H](CO)N3C)c1,7.6,-25.9,41.8[16.7 µM],65.7*,/,/
Cc1noc(C)c1S(=O)(=O)N(C)C[C@H]1OCCCC[C@@H](C)Oc2ccc(NS(=O)(=O)c3ccc(F)cc3)cc2C(=O)N([C@@H](C)CO)C[C@@H]1C,-5.1,-22.0,2.9[16.7 µM],-13.4,/,3.8[16.7 µM]
C[C@@H]1CCCCO[C@@H](CN(C)C(=O)c2ccccc2)[C@H](C)CN([C@H](C)CO)C(=O)c2cc(NC(=O)Nc3cccc4ccccc34)ccc2O1,6.1,2.8,13.6[16.7 µM],/,/,1.1[16.7 µM]
O=C(C[C@H]1CC[C@@H](NC(=O)c2ccc3c(c2)OCO3)[C@@H](CO)O1)NC1Cc2ccccc2C1,6.0,31.7,6.3[16.7 µM],-13.4,18.6,-20.6[16.7 µM]
CN1C(=O)CC(N2CCN(C(c3ccccc3)c3ccccc3)CC2)C1=O (stereo not drawn),/,/,6.8,0.5,/,-7.5
CN(C)c1ccc(C(=O)c2ccccc2)cc1,/,/,-11.3,/,-0.6,1.7
COc1ccc(CC(N)c2csc(NC(=O)Nc3ccccc3Oc3ccccc3)n2)cc1 (stereo not drawn),25.7,10.6,100.0*,3.3,-3.1,-4.8
COc1ccc(C)cc1Nc1n[n+](-c2ccccc2)c(-c2c(OC)ccc3ccccc23)s1,37.3,-45.4,45.8,84.2*,-153.5,/
CCOC(=O)N1CCN(C(=O)c2c(-c3c(Cl)cccc3Cl)noc2C)CC1,-0.4,12.9,-8.8,-16.4,-3.3,-3.1
CNC(=O)C[C@H]1CC[C@@H]2[C@@H](COc3ccc(NC(=O)C(C)C)cc3C(=O)N2C)O1,-10.9,-5.2,-10.2[16.7 µM],-27.5,-2.6,-43.3[16.7 µM]
COc1ccc(Cl)cc1NC(=O)CN(C1CCCCC1)S(C)(=O)=O,/,/,124.7*,-7.8,/,2.0
COc1ccc(N2C(=O)CC(Sc3nnc(-c4ccccc4)o3)C2=O)cc1 (stereo not drawn),/,/,-43.6,107.0*,-73.2,-2.1
C[C@H](CO)N1C[C@H](C)[C@@H](CN(C)S(=O)(=O)c2ccc(Cl)cc2)Oc2c(NC(=O)c3nc4ccccc4s3)cccc2C1=O,4.9,-5.5,-3.8[16.7 µM],72.5*,-9.0,6.5[16.7 µM]
O=C(CC1CC1)N[C@H]1CC[C@@H](CCNS(=O)(=O)c2ccc(F)cc2)O[C@@H]1CO,-48.0,6.5,3.8[16.7 µM],-5.0,-0.4,/
CCCCC1(Cc2ccc([N+](=O)[O-])cc2)C(=O)N(c2ccccc2)N(c2ccccc2)C1=O,/,/,132.8*,20.4,17.5,-8.6
O=C(Nc1cccc(Cl)c1)Nc1nc(-c2ccc(Cl)cc2)cs1,/,128.3*,/,/,-31.0,-11.6
CC(C)C(Cl)=NOC(=O)Nc1ccc(S(N)(=O)=O)cc1,23.2,125.7*,10.8,-8.2,/,-2.7
Oc1ccc(Br)cc1CNc1cccc2cccnc12,6.5,-10.0,-28.4,17.2,82.7*,/
O=C1O/C(=C/C(=O)N2CCOCC2)c2ccccc21,/,-11.2,/,/,74.5*,2.1
Cc1ccc(S(=O)(=O)N2CCN(C(=O)c3cccs3)CC2)cc1C,2.6,1.8,5.2,15.4,118.3*,0.9
CCN1C(=O)c2cccc3c(S(=O)(=O)NCCc4c[nH]c5ccccc45)ccc1c23,/,/,?,0.9,9.8,497.5*
COc1ccc(-c2nn(-c3ccccc3)cc2CO)cc1,/,/,/,/,98.8*,-10.5
Cc1ccc(S(=O)(=O)N2C[C@H]3[C@H]4C(=O)N(Cc5ccccc5)C(=O)[C@H]4CC(=O)[C@H]3[C@@H]2c2ccccc2F)cc1,-3.5,-8.3,?,-11.5,-4.6,4.7
SMILES,EWS-Fli block,GSIS activator,HIV Env fusion,PAX8 reporter,Statin myotox sup,miR-122 sensor
O=C(Cc1cc(C(=O)O)c2ccccc2n1)Nc1ccccc1,9.5,9.9,11.4,43.8,-19.9,1.3
CC1(C)N=C(N)N=C(N)N1c1cccc(CC(=O)Nc2ccccc2)c1,11.8,/,-8.5,19.2,-3.0,-0.8
Cc1noc(C)c1S(=O)(=O)Nc1ccc2c(c1)CC(=O)N([C@@H](C)CO)C[C@H](C)[C@H](CN(C)S(=O)(=O)c1ccccc1)O2,-4.4,7.7,15.4[16.7 µM],16.2,-28.2,3.3[16.7 µM]
O=C1Nc2c(Cl)cc(Cl)cc2C12Nc1ccccc1S2 (stereo not drawn),-49.6,-3.6,55.5*,-69.3,/,/
COc1ccc(-n2nc(C(=O)NCC(=O)Nc3cc(OC)c(OC)c(OC)c3)c3ccccc3c2=O)cc1Cl,7.6,-3.8,22.0,80.9*,-2.3,-2.3
COc1ccccc1CN1C[C@@H](C)[C@H](OC)CN(C)C(=O)c2ccc(NC(C)=O)cc2OC[C@H]1C,0.3,19.6,-7.4[16.7 µM],-4.6,-3.1,8.9[16.7 µM]
O=C(C[C@H]1C=C[C@@H](NC(=O)c2ccc3c(c2)OCO3)[C@@H](CO)O1)NCc1ccc(F)cc1,/,-11.1,/,/,/,/
COC(=O)C1=C(C)N(Cc2cccc(C(F)(F)F)c2)C(=NCc2ccc(C(F)(F)F)cc2)NC1c1ccc(F)cc1 (stereo not drawn),48.3,875.3*,35.2,36.1,/,/
Cc1cccc(C)c1NC(=O)C(c1ccc(C#N)cc1)n1c(=O)c(-c2cc3ccccc3[nH]2)nc2ccccc21 (stereo not drawn),3.0,15.3,75.3*,13.4,/,/
COc1ccc(/C=N/OCC(=O)NC(c2ccccc2)c2ccccc2)cc1OC,4.0,-61.7,62.0*,-0.6,/,/
COc1ccccc1NS(=O)(=O)c1cc(NC(=O)c2ccc(NC(C)=O)cc2)ccc1N1CCOCC1,1.6,-15.4,-5.7,0.7,-1.2,/
Cc1cccc(NC(=O)c2cnc3ccccn3c2=O)c1,58.3*,/,-27.2,-223.8,-4.1,/
C#CCN(C[C@@H]1[C@@H](OC(=O)NCc2ccco2)[C@@H](OC(=O)NCc2ccco2)Cn2c(=O)ccc(=O)n21)S(=O)(=O)c1ccc(C)cc1,26.4,-17.1,29.0,73.0*,-11.9,-5.2
O=C(NCc1ccco1)c1ccc2c(=O)n(CC3CCCO3)c(=S)[nH]c2c1 (stereo not drawn),/,/,/,/,91.1*,-3.0
COCC(=O)N1[C@@H](CO)[C@@H](c2ccc(-c3cccc(F)c3)cc2)C12CN(C(=O)C1CC1)C2,-5.0,1.7,/,/,/,/
C[C@H](C(=O)N(C)C[C@@H]1OCc2ccccc2-c2c(n(C)c3ccccc23)C(=O)N([C@@H](C)CO)C[C@H]1C)c1ccccc1,11.1,-25.5,67.0*[16.7 µM],/,/,/
CNc1cccnc1C=NNC(N)=S,19.8,2.4,81.4*,30.4,/,-1.3
O=C(Nc1ccncc1)c1ccc(Cl)c(S(=O)(=O)N2CCc3ccccc32)c1,29.5,-17.6,89.6*,49.3,-8.6,/
CCC/C=C/c1ccc(CN2C(CC(C)C)C(=O)N(Cc3cn(CCC4OCCCO4)nn3)CCS2(=O)=O)cc1 (stereo not drawn),10.8,-6.5,4.3,30.0,-19.0,-8.1
Cc1ccc(-c2nc(CSCC(=O)NCCCN3CCOCC3)c(C)o2)cc1,/,/,-4.1,7.0,3.2,-12.9
COc1ccc2[nH]c3c(NCCCN4CCCC4=O)ncnc3c2c1,/,47.7*,-24.6,/,-20.0,3.4
C[C@@H]1CN([C@@H](C)CO)C(=O)c2cc(N(C)C)ccc2O[C@@H](C)CCCCO[C@H]1CN(C)C(=O)c1ccncc1,-10.9,-9.4,10.0[16.7 µM],-2.1,1.6,7.0[16.7 µM]
COc1ccc(S(=O)(=O)N(C)C[C@H]2Oc3ccc(NC(=O)C4CC4)cc3CC(=O)N([C@@H](C)CO)C[C@H]2C)cc1,-3.2,-6.2,7.3[16.7 µM],/,7.8,6.3[16.7 µM]
